Values joined by “and” are separate entries in the source; they are usually repeats but may differ in a detail not shown here. Equal entries are not always repeated. A number with no mark means an inactive call. Inconclusive results are not listed. Entries that show only a call come without a potency. Active and inactive are the calls of the source. Unless noted, the call rests on the fitted dose curve; in most records, active means well fitted curve in the direction sought with a large enough effect; inconclusive means small, poorly fitted or top-dose-only effect, or another doubt; inactive means no such curve, though single readings can be large; an effect the other way counts as inactive or inconclusive.
How the values were obtained:
[1] = qHTS to identify inhibitors of the type 1 interferon - major histocompatibility complex class I in skeletal muscle: primary screen against the NCATS LOPAC collection (AID 1347405);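 further: lytic HiBiT luminescence reporting HLA-B protein level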
How it was run: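 Luminescence from HiBiT fused to endogenous HLA-B in CRISPR-engineered human myoblasts served as the read-out. Cells received 4.0 ng/ml IFN-beta plus compound (seven concentrations, 1:4.3 steps, highest 46 uM final) for 24 hrs before lytic detection.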

[2] = qHTS to identify inhibitors of the type 1 interferon - major histocompatibility complex class I in skeletal muscle: primary screen against the NCATS Pharmaceutical Collection (AID 1347407);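 further: luminescence of HiBiT knocked into endogenous HLA-B as interferon-induced MHC class I level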
How it was run: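 Compounds […] were added to CRISPR-engineered HLA-B-HiBiT C25cl48 human myoblasts with 4.0 ng/ml IFN-beta. After 24 hrs at 37 C, cells were lysed and HiBiT luminescence measured.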

[3] = qHTS for inhibitors of adenylyl cyclases using a fission yeast platform: a pilot screen against the NCATS LOPAC library (AID 1347410)
How it was run: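 GFP from fbp1-GFP reporter, read by Acumen laser cytometry, indicates AC inhibition in fission yeast expressing AC9, GNAS and PDE4D2. Cells grown 18 h in the dark at 30C with compounds, final up to 57 uM.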

[4] = target: Protein phosphatase 1D (Homo sapiens) (UniProt O15297); assay: RapidFire Mass Spectrometry qHTS Assay for Modulators of WT P53-Induced Phosphatase 1 (WIP1) (AID 1347424);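 further: amount of dephosphorylated VEPPL-S-QETFS peptide product formed by WIP1; series mostly up to about 63 µM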
Sequence of Protein phosphatase 1D (Homo sapiens) (O15297 whole entry, looked up): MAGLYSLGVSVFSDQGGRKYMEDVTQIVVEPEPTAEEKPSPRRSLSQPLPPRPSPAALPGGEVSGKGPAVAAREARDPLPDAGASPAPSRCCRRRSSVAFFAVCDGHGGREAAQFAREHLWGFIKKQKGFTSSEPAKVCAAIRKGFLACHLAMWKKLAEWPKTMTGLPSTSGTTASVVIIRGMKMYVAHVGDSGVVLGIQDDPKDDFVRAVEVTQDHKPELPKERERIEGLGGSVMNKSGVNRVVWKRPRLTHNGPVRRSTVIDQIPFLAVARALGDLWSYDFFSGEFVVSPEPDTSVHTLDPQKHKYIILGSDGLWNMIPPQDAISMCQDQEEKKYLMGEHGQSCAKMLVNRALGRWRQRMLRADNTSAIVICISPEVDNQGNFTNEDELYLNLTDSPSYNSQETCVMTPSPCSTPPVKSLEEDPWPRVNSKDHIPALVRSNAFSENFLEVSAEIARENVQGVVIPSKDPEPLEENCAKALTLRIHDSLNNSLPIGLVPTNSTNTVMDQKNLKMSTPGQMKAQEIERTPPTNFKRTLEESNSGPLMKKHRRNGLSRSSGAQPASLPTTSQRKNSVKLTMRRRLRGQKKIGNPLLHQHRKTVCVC
How it was run: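 10 nM WIP1 + cpd, 1 h RT; + 2 uM VEPPL-pS-QETFS, 5 min RT; stop 0.5% formic acid; labelled product standard 1 uM; RapidFire MS. Buffer 50 mM Tris pH 7.5, 30 mM MgCl2, 1 mM TCEP.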

[5] = target: Protein phosphatase 1D (Homo sapiens) (UniProt O15297); assay: Rhodamine-PBP qHTS Assay for Modulators of WT P53-Induced Phosphatase 1 (WIP1) (AID 1347425)
How it was run: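 WIP1 (5 nM final) was preincubated with compound for 1 hour at room temperature. It then dephosphorylated 10 uM VEPPL-pS-QETFS peptide in Tris-HCl pH 7.5 with 30 mM MgCl2. Released Pi was detected by 10 uM Rh-PBP fluorescence (ex 525/em 598 nm) read at 1-min intervals for 11 min, as delta f1 - f0.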

[6] = Validation qHTS assay for inhibitors of Activation Induced Cytidine Deaminase (AID): UDG Counterscreen signal (AID 1347427)
How it was run: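 Counterscreen read of UDG activity (2 U/mL, 4/3x) in the FRET deamination format with AID (1 uM, 4/3x), DJC20/DJC23 substrates (250 nM, 4x), 4 h at room temperature. NaOH stop, fluorescence at 560 ex/665 em.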

[7] = Primary qHTS for inhibitors of La Crosse Virus (LACV) - induced cell death in SH-SY5Y cells (AID 1508616);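 further: top concentration of the series differs between compounds; higher means more rescue of cells from virus-induced death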
How it was run: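 Protection against LACV-induced cell death is scored in SH-SY5Y cells exposed to compounds and virus (0.01 MOI) for 6 days. Data normalized to virus-infected DMSO wells and virus-free DMSO wells.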

[8] = target: Calcium and integrin-binding protein 1 (Homo sapiens) (UniProt Q99828); assay: Validation qHTS for Identification of Calcium Integrin Binding protein 1 (CIB1) Competitor (AID 1508618)
Sequence of Calcium and integrin-binding protein 1 (Homo sapiens) (Q99828 whole entry, looked up): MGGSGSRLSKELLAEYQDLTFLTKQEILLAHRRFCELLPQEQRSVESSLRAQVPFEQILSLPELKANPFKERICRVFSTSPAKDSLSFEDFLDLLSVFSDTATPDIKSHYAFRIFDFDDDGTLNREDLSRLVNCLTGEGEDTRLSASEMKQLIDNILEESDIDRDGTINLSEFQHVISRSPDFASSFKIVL
How it was run: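 Fluorescence polarization with 1 uM CIB1-GST and 100 nM FITC-alphaIIb peptide in HEPES pH 7.4, NaCl, 5 mM CaCl2, Tween20. Compounds at up to 114 uM final, preincubated with protein 15 min; read after 15 min more at RT.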

[9] = target: Calcium and integrin-binding protein 1 (Homo sapiens) (UniProt Q99828); assay: Primary qHTS for Identification of Calcium Integrin Binding Protein 1 (CIB1) Competitor (AID 1508620);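 further: GST tagged CIB1 binding a fluorescein labelled alphaIIb integrin peptide tracer; top concentration of the series differs between compounds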
How it was run: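 CIB1-GST (1 uM final) and compound incubated 15 min at room temperature before adding FITC-alphaIIb peptide tracer (100 nM final). Competition for binding read by fluorescence polarization (ex 480, em 540) after another 15 min at room temperature.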

[10] = Primary qHTS for small molecule stabilizers of the endoplasmic reticulum resident proteome: Secreted ER Calcium Modulated Protein (SERCaMP) assay (AID 1508630)
How it was run: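 GLuc-SERCaMP-expressing SH-SY5Y cells, pretreated 16 h with compound, are challenged with thapsigargin to empty ER calcium stores; after 4 h, coelenterazine is added directly to the medium and luminescence is imaged.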

[11] = A High-Content qHTS Against Drug Library for the Identification of Small Molecules that Inhibit DYT1 Early Onset Primary Dystonia-Associated Cell Pathology (AID 1645839; calls by dose curve; further: series mostly up to about 46 µM)
How it was run: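 In this high-content image screen, delE TorsinA mislocalization in inducible Flp-In 293 cells is scored as %pathology, with cell count serving as the counterscreen. Compound exposure lasts 48 h under tetracycline induction in reduced-serum medium.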

[12] = target: Cytochrome P450 2D6 (Homo sapiens) (UniProt P10635); assay: Cytochrome P450 family 2 subfamily D member 6 (CYP2D6) small molecule antagonists: luciferase biochemical (cell-free) qHTS assay (AID 1645840; active means well fitted curve in the direction sought with a large enough effect in the repeat runs; an effect the other way counts as inactive or inconclusive; further: nearly all actives have a fitted effect of over 55% in size; further: potency means the concentration at half of the fitted maximal effect)
Sequence of Cytochrome P450 2D6 (Homo sapiens) (P10635 whole entry, looked up): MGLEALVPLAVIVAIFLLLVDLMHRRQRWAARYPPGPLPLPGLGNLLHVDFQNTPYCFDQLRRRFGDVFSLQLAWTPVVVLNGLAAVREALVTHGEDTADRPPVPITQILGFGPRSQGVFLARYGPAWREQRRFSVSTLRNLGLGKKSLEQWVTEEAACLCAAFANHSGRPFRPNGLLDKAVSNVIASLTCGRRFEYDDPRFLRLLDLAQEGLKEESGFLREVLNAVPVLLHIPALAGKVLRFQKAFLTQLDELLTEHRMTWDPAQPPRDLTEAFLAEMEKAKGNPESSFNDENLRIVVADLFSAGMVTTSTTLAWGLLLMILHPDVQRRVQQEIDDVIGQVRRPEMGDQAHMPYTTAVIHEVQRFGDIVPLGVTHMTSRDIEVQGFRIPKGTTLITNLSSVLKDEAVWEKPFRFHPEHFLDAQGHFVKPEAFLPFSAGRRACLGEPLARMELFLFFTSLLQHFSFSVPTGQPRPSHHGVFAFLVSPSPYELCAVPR
How it was run: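 P450-Glo luminescent screen: recombinant CYP2D6 enzyme–proluciferin substrate mix preincubated with compound 10 min at room temperature, then NADPH regeneration added for 1 h at room temperature. Detection reagent added for 20 min; luciferin light read as relative luminescence units.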

[13] = target: Cytochrome P450 2C9 (Homo sapiens) (UniProt P11712); assay: Cytochrome P450 family 2 subfamily C member 9 (CYP2C9) small molecule antagonists: luciferase biochemical (cell-free) qHTS assay (AID 1645842; active means well fitted curve in the direction sought with a large enough effect in the repeat runs; an effect the other way counts as inactive or inconclusive; further: nearly all actives have a fitted effect of over 55% in size; further: potency means the concentration at half of the fitted maximal effect)
Sequence of Cytochrome P450 2C9 (Homo sapiens) (P11712 whole entry, looked up): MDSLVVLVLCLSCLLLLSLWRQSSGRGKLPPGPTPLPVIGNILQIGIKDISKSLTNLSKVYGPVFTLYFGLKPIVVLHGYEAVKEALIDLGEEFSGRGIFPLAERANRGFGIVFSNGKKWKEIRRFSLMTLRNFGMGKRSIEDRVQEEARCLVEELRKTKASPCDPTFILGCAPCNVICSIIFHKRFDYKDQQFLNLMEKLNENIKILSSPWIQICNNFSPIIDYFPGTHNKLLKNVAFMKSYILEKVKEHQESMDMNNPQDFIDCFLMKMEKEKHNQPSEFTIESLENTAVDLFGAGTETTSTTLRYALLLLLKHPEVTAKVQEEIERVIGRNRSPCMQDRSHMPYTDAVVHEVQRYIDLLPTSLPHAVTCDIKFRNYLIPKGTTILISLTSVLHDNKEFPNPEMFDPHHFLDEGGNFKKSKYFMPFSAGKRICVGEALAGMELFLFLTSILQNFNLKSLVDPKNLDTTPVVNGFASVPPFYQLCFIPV
How it was run: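 Luminescence, after 20 min with luciferin detection reagent, reflected CYP2C9 turnover during a 1 h NADPH-driven reaction at 37C. Enzyme-substrate mix contained 0.4% bovine serum albumin and was preincubated with compound 10 min at room temperature.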

Papain (Carica papaya) = Papain (Carica papaya) (UniProt P00784); assay: Primary qHTS assay for inhibitors of the protease papain (AID 1645873);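 further: papain turnover of Z-FR-AMC read as the AMC fluorescence gain over 10 min; series mostly up to about 50 µM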
Sequence of Papain (Carica papaya) (P00784 whole entry, looked up): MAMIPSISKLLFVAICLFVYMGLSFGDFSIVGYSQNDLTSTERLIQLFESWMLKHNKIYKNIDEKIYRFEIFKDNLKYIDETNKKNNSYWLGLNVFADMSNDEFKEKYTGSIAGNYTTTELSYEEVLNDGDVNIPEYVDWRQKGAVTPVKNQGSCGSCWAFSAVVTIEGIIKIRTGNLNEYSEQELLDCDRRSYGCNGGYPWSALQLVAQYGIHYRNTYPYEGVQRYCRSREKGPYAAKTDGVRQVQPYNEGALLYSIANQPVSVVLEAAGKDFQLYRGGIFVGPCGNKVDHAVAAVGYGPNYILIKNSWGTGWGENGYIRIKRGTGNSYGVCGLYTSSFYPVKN

[14] = target: Single-stranded DNA cytosine deaminase (Homo sapiens) (UniProt Q9GZX7); assay: Validation qHTS assay for inhibitors of Activation Induced Cytidine Deaminase (AID): AID signal (AID 1347429)
Sequence of Single-stranded DNA cytosine deaminase (Homo sapiens) (Q9GZX7 whole entry, looked up): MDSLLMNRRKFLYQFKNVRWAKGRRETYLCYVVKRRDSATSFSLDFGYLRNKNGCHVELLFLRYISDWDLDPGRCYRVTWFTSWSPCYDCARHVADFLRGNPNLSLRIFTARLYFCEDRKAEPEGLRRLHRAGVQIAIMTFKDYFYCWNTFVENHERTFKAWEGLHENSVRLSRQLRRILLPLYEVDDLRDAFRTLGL
How it was run: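 Fluorescence at 540 nm excitation and 590 nm emission reports ssDNA cytosine deamination by AID, with UDG in the same well. Compound-treated reactions ran 4 hr at room temperature with DJC20/DJC23 substrate, followed by 30 min NaOH treatment.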

[15] = Counterscreen qHTS for small molecule stabilizers of the endoplasmic reticulum resident proteome: GLuc-NoTag assay (AID 1508627);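 further: SH-SY5Y cells given compound then 100 nM thapsigargin to empty ER calcium; series mostly up to about 76 µM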
How it was run: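 Luminescence of Gaussia luciferase secreted into the medium (coelenterazine, 0.07x final, unlysed cells) was the read-out. Human SH-SY5Y neuroblastoma cells constitutively secreting untagged GLuc received compound for 19 h, then 100 nM thapsigargin for 4 h.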

[16] = Cell Viability qHTS for small molecule stabilizers of the endoplasmic reticulum resident proteome (AID 1508629); conditions: cell viability counter-screen, 100 nM thapsigargin for final 4 h;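 further: human SH-SY5Y neuroblastoma cells carrying the GLuc-SERCaMP reporter; compound exposure about 46 h in total before the viability read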

Row | Structure (SMILES) | Potency [1] | Potency [2] | outcome [3] | Potency [4] | outcome [5] | outcome [6] | Potency [7] | outcome [8] | Potency [9] | Potency [10] | Potency [11] | Potency [12] | Potency [13] | Potency (Papain (Carica papaya)) | Potency [14] | Potency [15] | max response [16] [%]
1 | C=CCc1ccccc1OCC(O)CNC(C)C (stereo not given) | inactive | inactive | inactive | inactive | inactive | inactive | inactive | inactive | inactive | inactive | inactive | 6.92 µM (active) and 8.49 µM (active) | inactive | inactive | – | – | –
2 | CC1=C(C)C(=O)C(CCCCC#CCCCC#CCO)=C(C)C1=O | inactive | inactive | inactive | – | inactive | inactive | inactive | inactive | inactive | – | inactive | 4.9 µM (active) | 3.09 µM (active) | inactive | inactive | inactive | –
3 | NC(=O)c1cn(Cc2c(F)cccc2F)nn1 | inactive | inactive | inactive | – | inactive | inactive | inactive | inactive | inactive | inactive | – | inactive | inactive | inactive | inactive | – | –
4 | CO[C@@]1(NC(=O)CSCC#N)C(=O)N2C(C(=O)O)=C(CSc3nnnn3C)CS[C@@H]21 | inactive | inactive | inactive | inactive | inactive | inactive | inactive | inactive | – | inactive | inactive | inactive | inactive | – | – | – | –
5 | CCN(CC)CC(=O)Nc1c(C)cccc1C | inactive | inactive | inactive | inactive | inactive | inactive | inactive | inactive | inactive | inactive | inactive | – | – | inactive | – | – | –
6 | CC(C)NCC(O)c1cc(O)cc(O)c1 (stereo not given) | inactive | inactive | inactive | inactive | inactive | inactive | inactive | inactive | – | inactive | – | – | inactive | inactive | – | – | –
7 | CCN1CCc2nc(N)oc2CC1 | inactive | inactive | inactive | inactive | inactive | inactive | inactive | – | inactive | inactive | inactive | inactive | inactive | – | – | – | –
8 | NC/C=C/C(=O)O | inactive | inactive | inactive | inactive | inactive | inactive | inactive | inactive | inactive | inactive | inactive | inactive | inactive | inactive | – | – | –
9 | OCCN1CCN(CCCN2c3ccccc3C=Cc3ccccc32)CC1 | inactive | inactive | inactive | – | inactive | inactive | inactive | inactive | inactive | – | – | 13.8 µM (active) | inactive | – | inactive | inactive | -5.61

Source: PubChem BioAssay (NCATS)
